The supplement of paper PMC7156485
± gives the standard deviation of the averaged measurements.

Experiments:
Conditions in all cases: concentration: 10 µM; 24 h
HCC1569 [1] = assay: cell number relative to DMSO (% of DMSO); higher = more cells (less growth inhibition / toxicity)
How it was run: (§1)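 Treatment: HCC1569 and TDF cells, 800 per well in 384-well plates with RPMI and 10% FBS, were given compounds at 10 µM for 24 h at 37 °C, in triplicate. Readout: after 3.7% formaldehyde fixation, cells were stained with a rabbit anti-H1.0 antibody, an AlexaFluor 647 secondary and DAPI. Reported values are H1.0 nuclear intensity or cell number as percent of the plate control, taken as the median of replicates, with positional smoothing for HCC1569.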

TDF [2] = assay: as above
How it was run: as §1

TDF [3] = assay: H1.0 immunofluorescence intensity relative to DMSO (% of DMSO); higher = stronger H1.0 induction, active = 120 or more
How it was run: as §1

HCC1569 [4] = assay: H1.0 immunofluorescence intensity relative to DMSO (% of DMSO); higher = stronger H1.0 induction, active = 140 or more
How it was run: as §1
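For H1.0 immunofluorescence intensity relative to DMSO in this document: TDF is a line of transformed human dermal fibroblasts of mesenchymal origin.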
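For cell number relative to DMSO in this document: TDF denotes transformed human dermal fibroblasts of mesenchymal origin.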

Structure (SMILES) | cell number (HCC1569 [1]) | cell number (TDF [2]) | H1.0 immunofluorescence intensity (TDF [3]) | H1.0 immunofluorescence intensity (HCC1569 [4])
O=C1C(Cl)=C(N2C(=O)CCC2=O)C(=O)c2ccccc21 [MEK Inhibitor II] | 98.9 | 110 | 90.5 (inactive) | 121 (inactive)
COc1ccc2[nH]cc(CCNC(C)=O)c2c1 [Melatonin] | 101 ± 3.5 | 99.5 ± 3 | 93.4 (inactive) | 93.4 (inactive)
N#Cc1ccc(C(c2ccc(C#N)cc2)n2cncn2)cc1 [Letrozole] | 100 | 103 | 96.8 (inactive) | 102 (inactive)
C[N+](C)(C)CCC(=O)c1cccc2ccccc12.[I-] [2-(alpha-Naphthoyl)ethyltrimethylammonium iodide] | 92.7 | 81.5 | 101 (inactive) | 91.6 (inactive)
O=C(O)CCCc1c[nH]c2ccccc12 [Indole-3-butyric acid] | 104 | 99 | 98.4 (inactive) | 86.6 (inactive)
CCCCCCCCCCCC=CCC=CCCCC(=O)O [Eicosa-5,8-dienoic acid (20:2 n-12)] | 101 | 99.6 | 96.8 (inactive) | 105 (inactive)
NCC(O)c1ccc(O)c(O)c1.O=C(O)C(O)C(O)C(=O)O (stereo not drawn) [L(-)-Norepinephrine bitartrate] | 109 | 106 | 95.8 (inactive) | 94.6 (inactive)
COc1cc(/C=C/C(=O)CC(=O)/C=C/c2ccc(O)cc2)ccc1O | 66.5 | 66.7 | 98.3 (inactive) | 161 (active)
COc1ccc(C(=O)Nc2c(Cl)cncc2Cl)cc1OC1CCCC1 | 102 | 93.3 | 91 (inactive) | 106 (inactive)
O=C([O-])Cc1ccccc1Nc1c(Cl)cccc1Cl.[Na+] [Diclofenac sodium] | 109 | 97.8 | 99.1 (inactive) | 89.9 (inactive)
C[N+]1(C)CCCC1C(=O)[O-].Cl (stereo unspecified) | 96.1 | 115 | 95.9 (inactive) | 109 (inactive)
O=C(CCNNC(=O)c1ccncc1)NCc1ccccc1 [Nialamide] | 102.5 ± 0.38 | 103 ± 2.9 | 92.2 (inactive) | 100 (inactive)
N#CC(=Cc1ccc(O)c(O)c1)C(=O)Nc1ccccc1 [Tyrphostin AG 494] | 87.1 | 94.9 | 88 (inactive) | 108 (inactive)
COc1c(O)c2c(=O)cc(OC)c3c4c(OC)cc(=O)c5c(O)c(OC)c6c(c(c1CC(C)(O)C6C(C)=O)c23)c54 (stereo unspecified) [Hypocrellin A] | 75.8 | 67.1 | 97.2 (inactive) | 108 (inactive)
CCCCCCCCC=CCCCCCCCCC(=O)O [10(E)-Nonadecenoic acid] | 96.1 | 98.8 | 97.4 (inactive) | 101 (inactive)
CCCCCCCCCCCCCCCC(=O)OCC=C(C)C=CC=C(C)C=CC1=C(C)CCCC1(C)C [Retinyl palmitate] | 101 | 99.2 | 93.8 (inactive) | 101 (inactive)
OCc1c[nH]c2ccccc12 [Indole-3-carbinol] | 97.5 | 109 | 102 (inactive) | 110 (inactive)
CCCCCCCCC=CCC=CCC=CCCCC(=O)NCCO [Mead ethanolamide] | 104 | 95.8 | 108 (inactive) | 96.2 (inactive)
COc1ccccc1N1CCN(CCN(C(=O)C2CCCCC2)c2ccccn2)CC1.O=C(O)C=CC(=O)O | 104 | 102 | 101 (inactive) | 100 (inactive)
CCNC(=O)CC[C@H](N)C(=O)O [L-Theanine] | 103 | 103 | 102 (inactive) | 95.6 (inactive)
Cc1ccc(Cl)c(Nc2ccccc2C(=O)[O-])c1Cl.[Na+] [Meclofenamic acid sodium] | 106 | 106 | 90.8 (inactive) | 101 (inactive)
CC(=O)C1CCC2C3CC=C4CC(O)CCC4(C)C3CCC12C (stereo unspecified) [Pregnenolone] | 102 | 102 | 95.7 (inactive) | 112 (inactive)
Cl.O[C@H](c1cc(C(F)(F)F)nc2c(C(F)(F)F)cccc12)[C@@H]1CCCCN1 | 52 | 56.7 | 131 (active) | 170 (active)
CC(C)=CCC[C@@H](C)[C@H]1CC[C@H]2[C@@H]3CC=C4C[C@@H](O)CC[C@]4(C)[C@H]3CC[C@]12C [(3beta)-cholesta-5,24-dien-3-ol] | 103 | 88.8 | 96 (inactive) | 101 (inactive)
